Here are results for 40 compounds from PubChem BioAssay (NCI).

“And” between values parts separate entries of the source, which are not always exact repeats. Equal entries are not always repeated. Compounds without any hit were thinned out: in the full panel of roughly 83,000, 20% have a hit.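 The endpoint reported here, percent growth, reads 100 for growth as untreated, 0 for no net growth and -100 for all cells dead.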 The source made the active and inactive calls. Rule for the calls: active = growth percent below 10; inactive = the rest.

For the experiment, the system named is MDA-MB-468 breast. In words: NCI-60 one-dose screen, 48 h (100 = growth as untreated, 0 = no growth, -100 = all killed). The following applies: 10 µM unless noted.
On to `COc1cc(C(=O)c2cc3c(cc2C)OCO3)cc(OC)c1OC`, for which the growth was 27.6% (inactive).
`Cc1cc(C)c(N)c(Br)c1`: the growth is 104% (inactive) and 107% (inactive).
Regarding `CCOC(=O)/C(C#N)=C\Nc1ccc2ncnc(Nc3ccc(Cl)cc3Cl)c2c1`, the growth was 56.4% (inactive).
With `O=C1COCCN1c1ccc(Nc2nc(Cl)nc(N3CCOCC3)n2)cc1` the figure was 87.2% (inactive).
For `CCN(CC)C(=O)C1=C(C)NC(=O)NC1c1ccc2c(c1)OCO2` (stereo not given), the growth is 112% (inactive).
With `O=C1/C(=C/c2ccc([N+](=O)[O-])cc2)CN(C(=O)CCN2CCC(=NO)CC2)C/C1=C\c1ccc([N+](=O)[O-])cc1`, the growth is -33.6% (active).
For the compound `N#Cc1ccccc1Cn1c2nc(=N)c3ccccc3c-2nc2ccccc21`, the growth was 24.3% (inactive).
With `Cc1cccc(N2CCN(CC(O)COc3ccc(Cl)cc3)CC2)c1` (stereo not given), the growth is 107% (inactive).
On to `Cc1nc(Nc2nc3ccccc3o2)nc(-c2cccc([N+](=O)[O-])c2)c1C(=O)Nc1ccc(F)c(Cl)c1`, for which the growth was -2.01% (active).
Take `OCCNc1nc(NCCO)nc(Nc2ccc(C3=NN(c4cc(Cl)cc(Cl)c4)C(c4ccccc4)C3)cc2)n1` (stereo not given): the growth was 73.5% (inactive).
In the case of `COc1ccn2c(C(C)=O)cc(C(=O)c3ccc4c(c3)Sc3ccccc3N4)c2c1`, the growth was -4.11% (active).
Take `CCN(CC)C(=O)CC1=C(C)/C(=C/c2[nH]c(-c3ccc[nH]3)cc2OC)N=C1C`: the growth was 29.9% (inactive).
For the compound `CCc1c(Nc2ccccc2C)nc(N)[nH]c1=O`, the growth was 105% (inactive).
In the case of `N#Cc1c(N)sc(=S)c2c1CCCC2` it was 110% (inactive).
`O=C(Nc1nc2ccccc2s1)Nc1ccc([N+](=O)[O-])cc1Cl`: the growth was 89.9% (inactive).
In the case of `CS(=O)(=O)c1ccc(C(=O)N/N=C/c2cccc3ccccc23)cc1` it was 74.2% (inactive).
Consider `COc1cc(/C(C#N)=C/c2nc3c(N4CCOCC4)nc(Cl)nc3n2C)cc(OC)c1OC`, for which the growth is 15% (inactive).
Consider `CC1c2ccccc2N(S(=O)(=O)c2ccccc2)C1C` (stereo not given), for which the growth is 37.9% (inactive).
As for `Cc1cc(=O)n(C(=S)Nc2ccc(Cl)cc2)c2cc(O)ccc12`, the growth was 98.7% (inactive).
As for `CC(=O)NNC(=S)N/C=C/c1c(C)ccc([N+](=O)[O-])c1[N+](=O)[O-]`, the growth was 98.8% (inactive).
Take `COc1cc(C2=NN(c3ccc(S(N)(=O)=O)cc3)C(c3ccc(Cl)cc3)C2)cc(OC)c1OC` (stereo not given): the growth is 38.3% (inactive).
In the case of `CC1=CCC2C1CC=C(C)C(CC[C@H]1[C@@](C)(O)CCC3OC(C)(C)[C@H](OC(=O)c4ccccc4)CC[C@@]31C)C2(C)C` (stereo not given in full), the growth was 64.8% (inactive).
In the case of `O=C(/C=C/c1cc2ccccc2[nH]c1=O)/C=C/c1cc2ccccc2[nH]c1=O` it was -31.7% (active).
In the case of `CC(C)(c1ccc(OCC(O)CNCc2ccco2)cc1)c1ccc(OCC(O)CNCc2ccco2)cc1` (stereo not given) it was 98.1% (inactive); in that of `O=C(CCl)c1ccc2c(c1)CCCC2`, 116% (inactive); in that of `C=C1C(=O)O[C@@H]2C[C@@H](C)[C@H](OC)CC(=O)[C@](C)(OC(C)=O)C[C@H](OC(=O)/C(C)=C\C)[C@@H]12`, 54.5% (inactive).
In the case of `Cc1cccc(Cc2cnc(NC(=O)CCc3ccc(C)o3)s2)c1`, the growth is 5% (active).
Consider `CN(C)CCCC(=O)Nc1ccc(Cn2nnc3c2C(=O)c2nnn(Cc4ccc(NC(=O)CCCN(C)C)cc4)c2C3=O)cc1`, for which the growth is -62.7% (active).
On to `O=C1Nc2ccc(Br)cc2/C1=N/c1n[nH]c(=S)s1`, for which the growth was 103% (inactive).
`CCCCCCCCCCCCCCCCCC(=O)Nc1ccc(O)cc1`: the growth is 103% (inactive).
In the case of `O=C(Oc1cccc2cccnc12)c1ccccc1` it was 71.7% (inactive) and 93.1% (inactive); in that of `COc1ccc(Nc2ncnc3c2c(SC)nn3-c2ccccc2)cc1`, 69.2% (inactive).
In the case of `NC(CSC(c1ccccc1)(c1ccccc1)c1ccc(Cl)cc1)C(=O)O` (stereo not given) it was -6.09% (active); in that of `COc1ccc(-c2nc(Nc3ccc(-c4nc5ccccc5[nH]4)cc3)nc(N3CCOCC3)n2)cc1`, -1.23% (active); in that of `CCOc1ccc(NC2=C(Cl)C(=O)c3ccccc3C2=O)cc1`, 64.9% (inactive).
For the compound `Cc1cccc2c1S/C(=C/c1ccc([N+](=O)[O-])cc1)C2=O`, the growth is 112% (inactive).
For the compound `COc1cc(/C=C2/C(=O)Nc3ccc(Cl)cc32)ccc1OCc1ccc(Cl)cc1`, the growth was 87.2% (inactive).
As for `CC(CCC(=O)O)[C@H]1CCC2C3C(=O)C[C@@H]4CC(=O)CC[C@]4(C)C3CC(=O)[C@@]21C` (stereo not given in full), the growth is 112% (inactive).
In the case of `Cc1ccc(S(=O)(=O)N2CCc3ccc(O)c4c3C2Cc2cc(Cl)ccc2-4)cc1` (stereo not given), the growth was 53.9% (inactive).
As for `CCN1CCN(Cc2ccc(-c3cc4c(N[C@H](C)c5ccccc5)ncnc4[nH]3)cc2)CC1`, the growth is -38.9% (active).
